# DAGLB inh: DAGLB lipase inhibitors, primary screen, biochemical, fluorescence, HTS. Diacylglycerol lipase-beta (Homo sapiens), Q8NCG7. HEK293T DAGLB membrane lysate, EnzChek fluorogenic substrate. inhibition, % at 5.17 µM. 340,000 compounds, 0.059% hits. AID 504411, 2011; in the data active = inhibition above about 34%;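 also: 0% = enzyme with vehicle and 100% = wells lacking enzyme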
# NadD block: inhibitors of S. aureus NadD, primary screen, biochemical, colorimetric, uHTS | inhibition, % at 20 µM | 360,000 compounds, 0.78% hits | AID 602399, 2012 | Nicotinate-nucleotide adenylyltransferase NadD (Staphylococcus aureus N315) | purified NadD enzyme, colorimetric absorbance read-out; in the data active = inhibition above about 26%
# sPLA2-III inh: human group III sPLA2 inhibitors, primary screen, biochemical, QFRET, BODIPY PC-A2 liposome substrate; Group 3 secretory phospholipase A2 (Homo sapiens), Q9NZ20; QFRET BODIPY PC-A2 liposome hydrolysis, fluorescence; inhibition, % at 12.2 µM; 370,000 compounds, 0.56% hits; AID 743126, 2013;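 active = inhibition above mean plus 3 SD of compounds lying within the high and low control bounds, cut at about 19% in these data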;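 also: 0% = median of test compound wells and 100% = no enzyme DMSO wells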
# ARNT TACC3 PPI: disruptors of ARNT/TACC3 protein interaction, primary screen, biochemical, AlphaScreen, single concentration; AlphaScreen His-ARNT PAS-B/GST-TACC3 binding, luminescence; TACC3 fragment carries E629A point mutation; inhibition, % at 9.99 µM; AID 623870, 2012; 390,000 compounds, 0.66% hits; Transforming acidic coiled-coil-containing protein 3 (Homo sapiens), Q9Y6A5;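 active = mean inhibition of replicates at least 50% and at least half of replicates each reaching 50%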;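 also: 0% = complete ARNT plus TACC3 wells and 100% = ARNT alone without TACC3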
# Neddyl block: inhibitors of cullin neddylation, primary screen, biochemical, TR-FRET, uHTS, NAE and Ubc12 | inhibition, % at 25 µM | 360,000 compounds, 0.58% hits | AID 651699, 2012; in the data active = inhibition above about 36%
# Target sequence (P61081 whole entry, looked up): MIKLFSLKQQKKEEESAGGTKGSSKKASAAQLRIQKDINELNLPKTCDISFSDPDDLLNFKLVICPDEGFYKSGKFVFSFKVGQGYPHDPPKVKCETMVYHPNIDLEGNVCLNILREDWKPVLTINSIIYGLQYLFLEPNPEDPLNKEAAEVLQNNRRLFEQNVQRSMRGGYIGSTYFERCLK
# Target sequence (Q13564 whole entry, looked up): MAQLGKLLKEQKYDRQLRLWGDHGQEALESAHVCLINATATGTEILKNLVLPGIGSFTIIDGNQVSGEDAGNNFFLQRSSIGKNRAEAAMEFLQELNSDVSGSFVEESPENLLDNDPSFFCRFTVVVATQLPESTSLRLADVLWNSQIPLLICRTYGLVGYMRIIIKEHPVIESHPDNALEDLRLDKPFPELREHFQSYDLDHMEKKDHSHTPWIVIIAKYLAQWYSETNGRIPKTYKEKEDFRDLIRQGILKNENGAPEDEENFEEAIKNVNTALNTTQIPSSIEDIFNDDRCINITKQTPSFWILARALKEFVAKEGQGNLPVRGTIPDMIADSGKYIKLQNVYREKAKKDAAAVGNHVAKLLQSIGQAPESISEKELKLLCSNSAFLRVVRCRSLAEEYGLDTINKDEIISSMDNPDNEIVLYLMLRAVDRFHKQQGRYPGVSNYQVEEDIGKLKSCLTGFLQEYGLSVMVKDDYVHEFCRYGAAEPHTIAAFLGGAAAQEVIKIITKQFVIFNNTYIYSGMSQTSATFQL
# * marks the source's active call; other numbers are inactive results; / = no result shown. A selection: hits, their analogues and other compounds. The true share with any hit is near 2%.
SMILES,DAGLB inh,NadD block,sPLA2-III inh,ARNT TACC3 PPI,Neddyl block
O=C1CCn2c1c(O)c1ccccc1c2=O,-4,3,1,52*,/
COc1ccc(NC(=O)Nc2ccc3c(c2)[C@@H]2C[C@@H](CC(=O)NCCc4ccccc4)O[C@H](CO)[C@@H]2O3)cc1,/,/,/,-3,/
COc1ccc(-c2csc3nc[nH]c(=O)c23)cc1OC,-1,-4,-3,10,-1
COc1cc(N/N=C/c2ccccc2O)ncn1,3,-6,1,63*,7
Cc1ccc2[nH]c(C)c(CCNC(=O)c3c(N)no[n+]3[O-])c2c1,-2,-5,-2,4,-9
COCCCNc1nc2ccccc2nc1NS(=O)(=O)c1ccc(C)cc1,1,3,-12,-3,34
O=C(N/N=C/c1cc([N+](=O)[O-])ccc1O)C1CCCCC1,-4,-2,4,67*,-31
COc1ccc(C(c2c(O)ccc3ccccc23)N2CCOCC2)c(OC)c1 (configuration not stated),-7,9,20*,-6,9
CCOc1ccc(-c2nn(-c3ccccc3)cc2/C=C2\SC(N)=NC2=O)cc1C,-2,32*,1,0,/
Nc1cccc2cc(S(=O)(=O)O)ccc12,0,0,-5,34,46*
O=C(c1cccc(F)c1)N1C[C@@H]2[C@H](c3ccccc31)[C@H](CO)N2C(=O)c1ccc(F)cc1,/,/,/,1,/
Cn1c2ccccc2c2cc(/C=C(\NC(=O)c3ccccc3)C(=O)O)ccc21,6,1,-23,12,9
Cc1ccc(C(=O)N/C(=C\c2ccco2)C(=O)NCCCn2ccnc2)cc1,2,4,2,98*,-4
O=c1c2c([N+](=O)[O-])cc([N+](=O)[O-])cc2sn1-c1ccc(Br)cc1,29,30*,/,35,-40
O=C(COc1ccc(Cl)cc1)Nc1nnc(C2=COCCO2)o1,2,1,0,47*,6
C[C@@H](NC(=O)C[C@H]1C=C[C@H](NC(=O)C2CCC2)[C@@H](CO)O1)c1ccccc1,/,/,/,3,/
Cc1noc(C)c1S(=O)(=O)Nc1ccc2c(c1)C(=O)N([C@@H](C)CO)C[C@H](C)[C@@H](CN(C)S(=O)(=O)c1cn(C)cn1)OCCCC[C@H](C)O2,/,/,/,-8,/
O=C(CSc1n[nH]c(=O)[nH]c1=O)Nc1ccc2c(c1)C(=O)c1ccccc1C2=O,5,54*,-9,-3,-37
CN1C(=O)c2cc(NC(=O)C3CCOCC3)ccc2OC[C@@H]2O[C@H](CC(=O)NCc3ccc4c(c3)OCO4)CC[C@@H]21,/,/,/,2,/
CC(=O)Nc1ccc(/C=N/NC(=O)c2cc(-c3ccco3)nc3ccccc23)cc1,-2,7,8,-2,28
C[C@@H]1CCCCO[C@H](CN(C)C)[C@H](C)CN([C@H](C)CO)C(=O)c2cc(NC(=O)Nc3ccc(C(F)(F)F)cc3)ccc2O1,/,/,/,26,/
Nc1cc(Cl)ccc1C(=O)OCC(=O)NCc1cccs1,0,-6,-3,-6,56*
Cc1noc(C)c1NC(=O)NCC[C@@H]1CC[C@H](NC(=O)Nc2cccc(Cl)c2)[C@H](CO)O1,/,/,/,2,/
O=C(NC1=C(Nc2ccc(Cl)cc2)C(=O)c2ccccc2C1=O)c1ccccc1,20,-3,13,51*,-63
COc1ccc(CNC(=O)C[C@H]2CC[C@@H](NC(=O)Nc3ccc4c(c3)OCO4)[C@H](CO)O2)cc1,/,/,/,0,/
Cc1ccc(CNC(=O)[C@H](C)NC(=O)C2CCN(C(=O)[C@@H](N)CC(C)C)CC2)cc1,-2,1,20*,-1,0
Cc1nc(C)c(C(=O)C2=C(O)C(=O)N(CCN3CCOCC3)C2c2ccco2)s1 (configuration not stated),2,2,-1,49*,1
Oc1cccc2cc(Nc3ccccc3)cnc12,/,-3,14,/,21

# Screening data as filed in PubChem BioAssay.
